For 40 sequences, PBM binding z-score results are on record in the supplement of paper PMC6555819.

One assay relates to THRa homodimer (NR concentration 90 nM). Put plainly: PBM binding z-score (relative to random genomic background probes); higher = stronger binding; sequences stand for … in GC…GCGATTGACAGCGTAGAATGAAGG
The gist of the method: (§1)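 Probes were double-stranded and carried 34-nt variable regions with direct-repeat seeds, single-nucleotide variants, half-site ablations and random human genomic background sequences, printed on custom Agilent 4×180K protein-binding microarrays. Arrays were incubated 1 h with ligand-free nuclear receptor dimers in PBS pH 7.4, 2% milk, 0.02% Triton X-100, 1 mM DTT, 0.2 mg/mL BSA and 0.4 mg/ml salmon testes DNA. Antibodies against each partner (one per run) detected binding, and scanned fluorescence was regression-normalized. Binding z-scores use the random background probes as reference.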
The sequence CCGACTGGGGCAGAAGGTTACCATAAGCCAGCCC registered a PBM binding z-score of -0.571.

Turning to ATCGAAAGGTCGAAGGTTAGTATACCCACCCGAA, the PBM binding z-score stood at 0.185.

TCGCGGAGGACACGAAGGTCAGAGCTTTCCAGAG registered a PBM binding z-score of 0.443. The sequence CGAACTGGGTCATTGACAGGACAGTGAATAGTAA showed a PBM binding z-score of 0.357.

Turning to CCGACTGGGGCAATGGTTACCATACTCAGTACGA, the PBM binding z-score is -0.465. Sequence TCTTGTAGATCAAAGGTAAAGAAAGCCGAAGCCT showed a PBM binding z-score of -0.548. On the same count and under the same terms, in the case of TAGCCTAGGTCATTCCGGGGCCAGTATAGAAAGC it was 0.929. On the same count and under the same terms, the value for TCATATAGGTAAATGCTAGTTGAAAGTCCGATCT was -0.299. In turn, GCTTACGGGTCAAAGATTATAGCATGAATAGAAT came in with a PBM binding z-score of -0.519. Turning to CCTAGTAGGTCAGGAGGTCACACACCGGATATGA, the PBM binding z-score turned out to be 2.34. On the same count and under the same terms, in the case of TCATAGAGGTAAAGGTGAAAGTCGAACGATATGA it was -0.473. Still for that read-out and setting: in the case of ATCTCTAGGTAAAGTACAGTGAAAGATCGATAGA it was 0.162.

In turn, GGAACGAGGGCATTCGAGTTGGTAGCATGGCGAT returned a PBM binding z-score of -0.702. CTTCCAAGGTCAAGGTCAGTGAAAGAGACTCGAA gave a PBM binding z-score of 3.64. The same measure, in the same setting: the value for GGAACGACGGCAAGTTGATAGCAGAGTTTGATGG was -1.02. Still for that read-out and setting: in the case of CTCGAAAGGTCGGTAGAGGTGAGTATACGGATAA it was -0.139; in that of ACTAGAAGGCCAAGTTTGGGTCACTCAAACAAAG, 1.32; in that of TGTCAAACTTCAAAGGTAACGTAAGTATCCACAC, -0.0249.

For another assay, the system named is VDR homodimer (NR concentration 270 nM). Described as above. The gist of the method: as §1
The sequence TCATATAGGCAAACAGGTGAAAGTCCGTAAGTTA had a PBM binding z-score of 0.251.

With TCTGCTAGGTCAGTAGGTCAGCTAACGAGCTGCC, the PBM binding z-score is -0.0493. In the case of ATCTCTAGGTAACAAGTTCAGTGAGAGAGAGGAC, the PBM binding z-score came to 2.81. Still for that read-out and setting: the value for TCGAGTAGGTTTGTCGGGGCATTCAGCCAACATA was 0.461; that for ATCTCTAGGTAAAAGTTCAGTCAATCCCGAGGAT was 2.36. Still for that read-out and setting: in the case of TCATATAGGTAAGTGCTAGGTGAAAGTCCGATCT it was 0.173; in that of ATATGTAGGTTATCGGGTCTTTCAGTTTGCGCAT, 1.44.

With GCTAGCAGGCCATTTGGGTCACTGAATGACGGGC, the PBM binding z-score is 0.43. The same measure, in the same setting: the value for CAAACTAGGCCACGAAAGGTCAAAGTCGAATGAC was 2.37; that for TCTTGAAGATCAATAGAGGTTAAGAAAGTGCGCT was -0.178; that for AGAAAGAGGTTATACGTAGATCAGGGAAGAAAGT was 0.623. Same read-out and setting: the value for ATATGTAGGTTAAGGGTAATTCAGGTTGGTTCGC was 1.89. Same read-out and setting: in the case of TAGCCTAGGTCATTCAGGGGCCAGTTTAGAAAGC it was 1.28; in that of TCAGACAGGTGGAGGTAACTCAGGTACGCAGTCG, -0.21; in that of GGAACGAGAGCATTCGAGTTGATAGCATGGCGAT, -0.57. As for ACTAGCAGACCAAGGGTCACTCAAGATTAGTCCG, the PBM binding z-score worked out at 1.2. On the same count and under the same terms, the value for TCAGACAGGTGAAGGTACCTCAGGTACGCAGTCG was 0.0555. Sequence CGTCAAAGATCAACTAAGGTAACGTAAAGCACGC gave a PBM binding z-score of 0.342. Sequence ATCTATAGGTAAGACTCAGTTCAGTGAAGAACGC had a PBM binding z-score of 1.36.

Sequence GCTGCTAGGTCAACAGATGGTCAGCTAAAGCTCG yielded a PBM binding z-score of 0.00157. Same read-out and setting: the value for TAGCCCAGGTCATTCAGGGGCCAGTATAGAAAGC was 2.

In turn, CGACCAAGGTCAAAGGTCAGTGAAGAGATGACGG came in with a PBM binding z-score of 3.83.

CCGACTGGGGCAGAAGGTTACCATAAGCCAGCCC yielded a PBM binding z-score of 0.083.

In turn, ATCGAAAGGTCGAAGGTTAGTATACCCACCCGAA returned a PBM binding z-score of 0.865.

As to TCGCGGAGGACACGAAGGTCAGAGCTTTCCAGAG, the PBM binding z-score was 1.19.

With CGAACTGGGTCATTGACAGGACAGTGAATAGTAA, the PBM binding z-score is 1.05.

CCGACTGGGGCAATGGTTACCATACTCAGTACGA showed a PBM binding z-score of -0.489. On the same count and under the same terms, the value for TCTTGTAGATCAAAGGTAAAGAAAGCCGAAGCCT was -0.117; that for TAGCCTAGGTCATTCCGGGGCCAGTATAGAAAGC was 1.46; that for TCATATAGGTAAATGCTAGTTGAAAGTCCGATCT was 0.45. Same read-out and setting: the value for GCTTACGGGTCAAAGATTATAGCATGAATAGAAT was 0.811; that for CCTAGTAGGTCAGGAGGTCACACACCGGATATGA was 3.13.

Sequence TCATAGAGGTAAAGGTGAAAGTCGAACGATATGA displayed a PBM binding z-score of -0.362. Same read-out and setting: in the case of ATCTCTAGGTAAAGTACAGTGAAAGATCGATAGA it was 0.488. As for GGAACGAGGGCATTCGAGTTGGTAGCATGGCGAT, the PBM binding z-score came out at 2.2. The sequence CTTCCAAGGTCAAGGTCAGTGAAAGAGACTCGAA registered a PBM binding z-score of 2.79.

GGAACGACGGCAAGTTGATAGCAGAGTTTGATGG registered a PBM binding z-score of -0.205. The same measure, in the same setting: the value for CTCGAAAGGTCGGTAGAGGTGAGTATACGGATAA was 0.0872; that for ACTAGAAGGCCAAGTTTGGGTCACTCAAACAAAG was 0.626; that for TGTCAAACTTCAAAGGTAACGTAAGTATCCACAC was -0.101.
